KB-3-1 tox = qHTS assay for MDR1-selective chemotherapeutics: Primary screen using the parental adenocarcinoma cell KB-3-1 | Potency, µM (series often up to 46.1 µM), hits mostly cytotoxic | 400,000 tested, 1.4% active | KB-3-1 viability, CellTiter-Glo ATP luminescence, 72 h; note: % is set by controls: 0 for no effect and ±100 for the full control effect; nearly all actives have a fitted effect of over 60% in size
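Parental KB-3-1 adenocarcinoma cells in phenol-red-free DMEM with 10% FBS were pin-treated with compounds at several concentrations, incubated 72 h at 37 °C, and viability read by CellTiter-Glo luminescence; concentration-effect curves were fitted after normalization.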
HT1080 IDH1KD tx = qHTS for induction of synthetic lethality in tumor cells producing 2HG: qHTS for the HT-1080-IDH1KD cell line | Potency, µM (top dose mostly 46.1 µM), without a hit: top-dose activity, negative = toxicity, actives largely listed as cytotoxic | AID 686971, 2013 | HT-1080 IDH1 knockdown viability, ATP luminescence, 48 h | 360,000 tested, 2% active;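 note: 0% = DMSO wells and -100% = cell-free medium wells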
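IDH1KD HT-1080 cells, 750/well, RPMI + 5% FBS; compound pinned after 2 h settling; 48 h, 37 °C; CellTiter-Glo luminescence; % activity normalised to DMSO and no-cell wells; curves fitted, classed by r2 and efficacy.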
KB-V1 cytotox = qHTS assay for MDR1-selective chemotherapeutics: Primary screen using the drug-selected MDR subline cells KB-V1; 400,000 tested, 3.4% active; AID 1347076, 2019; KB-V1 MDR cells viability, CellTiter-Glo, 72 h; Potency, µM (series often up to 46.1 µM), actives largely listed as cytotoxic; note: % is set by controls: 0 for no effect and ±100 for the full control effect; nearly all actives have a fitted effect of over 60% in size
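Drug-selected KB-V1 cells, grown in DMEM lacking phenol red with 10% FBS, receive compound titrations; after three days at 37 degrees C, surviving cell ATP is quantified by CellTiter-Glo luminescence and responses normalized and curve-fitted.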
ATXN2 expr inh = Primary qHTS for Inhibitors of ATXN expression. HEK-293 ATXN2-luciferase reporter, luminescence, 24 h. 360,000 tested, 0.72% active. Potency, µM (series often up to 57 µM), for the others: at the highest dose activity change, negative = inhibition, hits mostly inhibitors; note: % is set by controls: 0 for no effect and ±100 for the full control effect; nearly all actives have a fitted effect of over 55% in size
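qHTS (up to 57 uM final) was run with 24 h compound exposure of reporter cells at 37 °C. Each well was multiplexed: SteadyGlo luminescence measured ATXN2-luciferase expression after a fluorogenic Gly-Phe-AFC viability readout (25 uM final).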
HT1080NT lethal = qHTS for induction of synthetic lethality in tumor cells producing 2HG: qHTS for the HT-1080-NT fibrosarcoma cell line. HT-1080-NT fibrosarcoma viability, CellTiter-Glo ATP luminescence, 48 h. Potency, µM (titrated, usually from 46.1 µM), inactives show at the top dose activity, negative = less viability, most hits filed as cytotoxic. 360,000 tested, 1.6% active;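 note: NT is the 2HG producing partner of a matched IDH1 knockdown line; 0% = DMSO-treated cells and -100% = media-only wells without cells; nearly all actives have a fitted effect of over 55% in size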
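HT-1080-NT fibrosarcoma cells (2HG-overproducing), 750 cells/well in RPMI with 5% FBS, dosed after 2 h and incubated 48 h at 37C. CellTiter-Glo luminescence normalized to DMSO and no-cell wells; concentration-response curves fitted and classed.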
ATXN viability = Viability Counterscreen for Primary qHTS for Inhibitors of ATXN expression. S2 cells (HEK-293 line with an ATXN2-luciferase reporter) viability, CellTiter-Fluor protease fluorescence, 24 h. Potency, µM (doses to about 56.7 µM), actives largely listed as cytotoxic. 400,000 tested, 0.49% active; note: nearly all actives have a fitted effect of over 40% in size
* hit, by the source's call; i = inactive; ? = inconclusive; · = no result given; ! = a repeat was not active; [ ] = another dose, or the depositor's remark. Sampled rows, rich in hits. Any-hit rate of the full collection: about 6.2%. Calls come from the whole dose curve; as a rule, active = well fitted curve in the direction sought with a large enough effect; inconclusive = small, poorly fitted or top-dose-only effect, or another doubt; inactive = no such curve, though single readings can be large; an effect the other way counts as inactive or inconclusive. Potency is the fitted concentration of half-maximal effect.

SMILES	KB-3-1 tox	HT1080 IDH1KD tx	KB-V1 cytotox	ATXN2 expr inh	HT1080NT lethal	ATXN viability
CCOC(=O)C1=C(C)NC(=O)NC1c1ccc(-c2ccc(Cl)cc2)o1 (stereo not given)	?	?	20.6µM*	?	-23.7%	i
Cc1cc(C(=O)Nc2ccccc2-c2nc(CNC(=O)c3cc4ccccc4cn3)c(C)o2)c(C)o1	·	·	·	·	·	i
NC(=O)C1CCN(C(=O)c2cccc(S(=O)(=O)N3CCc4ccccc4C3)c2)CC1	i	0.3%	i	9.1%	-6.8%	i
Cc1ccc(C)c(S(=O)(=O)N2CCN(c3ncccn3)CC2)c1	?	?	?	-18.7%	18.4µM*	i
COc1ccccc1NS(=O)(=O)c1ccc(-c2cc(C)no2)s1	7.31µM*	?	?	·	?	i
CC(C)NCC(O)COc1cccc2ccccc12 (stereo not given)	i	·	i	4.5%	·	i
COCCOC(=O)c1[nH]c2c(c1C)C(=O)CC(c1ccco1)C2 (stereo not given)	1.16µM*	1.64µM*	1.16µM*	9.8%	2.31µM*	?
CCCc1nnc(NC(=O)Nc2ccccc2OC)s1	i	12.3%	18.4µM*	44.1%	1.6%	i
Cc1ccc(Nc2nnc(SCC(=O)Nc3ccccc3[N+](=O)[O-])s2)cc1	i	-4.4%	?	-3.2%	-2.0%	i
CCN(CC)S(=O)(=O)c1ccc(C(=O)NCCSc2c(-c3ccccc3)[nH]c3ccccc23)cc1	?	·	i	-18.9%	·	i
Cc1cccc(NC(=S)/N=C(\N)Nc2nc(C)c3ccc(C)cc3n2)c1	i	?	i	-22.1%	-26.6%	i
COCCNC(=O)CCCN1C(=O)CCn2nc(-c3cccn3C)cc21	i	·	i	0.0%	·	i
CCc1ccccc1NC(=O)c1ccc2c(SCC(=O)O)c3c(nc2c1)CCC3	i	·	i	0.7%	·	i
CCNC(=O)c1cc(NC(=O)COC)cc2nc(-c3ccncc3)n(C)c12	·	·	·	·	·	i
COc1ccc2c(CNCc3ccco3)c(C(=O)O)n(Cc3ccccc3)c2c1	?	·	i	-15.5%	·	?
COc1ccc(C(=O)CCC(=O)Nc2ccc(C)c(Cl)c2)cc1	i	·	i	4.2%	·	i
COc1ccc(C(=O)c2cc([N+](=O)[O-])ccc2N2CCN(C)CC2)cc1	2.91µM*	5.17µM*	6.51µM*	-23.1%	2.59µM*	i
CCOC(=O)c1ccc(N2C(=O)c3[nH]nc(-c4ccc(OC)cc4)c3C2c2ccc(C)cc2)cc1 (stereo not given)	?	·	18.4µM*	?	·	?
COc1cccc(O)c1CN1CCC2(CC1)c1ccccc1[C@@H](NC(=O)c1ccsc1)[C@@H]2OC	·	·	·	·	·	i
CCOc1ccc(N(CC(=O)Nc2ccccc2C)S(=O)(=O)c2c(C)noc2C)cc1	5.8µM*	3.66µM*	?	-13.2%	4.61µM*	i
CCN(CC)C(=S)NC(=O)c1ccc(Cl)cc1Cl	i	3.55µM*	i	-0.3%	7.08µM*	i
CCCCc1nn2c(=O)cc(COC(=O)COc3ccc(C)cc3)nc2s1	i	·	i	9.4%	·	i
CCCOc1ccccc1NC(=O)/C=C/C(N)=O	i	10µM*	i	-32.3%	?	·
O=C(N/N=C/C1CC=CCC1)c1cc2ccccc2cc1O (stereo not given)	i	18.4µM*	i	-13.4%	?	i
CCC(=O)Nc1nc(C)c(-c2csc(Nc3cccc(O)c3)n2)s1	?	0.461µM*	?	·	?	?
SMILES	KB-3-1 tox	HT1080 IDH1KD tx	KB-V1 cytotox	ATXN2 expr inh	HT1080NT lethal	ATXN viability
CCOC(=O)c1c(C=O)c(C)n(Cc2ccc(C)cc2)c1C	?	?	?	-20.0%	-22.4%	?
Cc1c(Cl)cccc1NC(=O)CSc1nc(=O)n(Cc2ccco2)c2c1CCC2	i	·	?	-35.7%	·	i
Nc1nc2n[nH]nc2c(=O)[nH]1	1.46µM*!	0.116µM*	?	6.8%	?	?
NCCCNCCCCNC(=O)C(O)NC(=O)CCCCCCN=C(N)N (stereo not given)	·	·	·	·	·	i
CCNc1ccc(/C=C/c2ccnc3ccccc23)cc1	?	·	i	·	·	·
COc1ccc2cc(CNc3ccc(OC)c(OC)c3)c(=O)n(CC(=O)Nc3ccc(C)cc3)c2c1	i	·	i	-0.4%	·	?
O=C(C1CC=CCC1)N1CCC(CO)(Cc2ccc(Cl)cc2)CC1 (stereo not given)	?	2.1%	11.6µM*	·	-19.8%	i
CCCCOc1ccccc1NC(=O)C=C(C)C	i	11.1%	i	-0.8%	0.2%	i
CCOC(=O)Nc1cc(=O)c2ccccc2o1	?	?	?	10.0%	8.91µM*	i
Cc1ccc(NC(=O)C(NS(=O)(=O)c2ccc3c(c2)CCC(=O)N3)c2ccccc2)cc1C (stereo not given)	i	·	i	42.5%	·	i
O=S1(=O)N=C(Oc2ccc3ccccc3c2)c2ccccc21	i	·	i	·	·	·
CCOc1ccc(NC(=O)CN(C)C(=O)c2ccc(COc3ccccc3)cc2)cc1OCC	i	-6.8%	9.2µM*	4.9%	-5.0%	i
Cc1cccc(Nc2nc(-c3sc(C)nc3C)cs2)c1	?	?	?	-5.4%	25.9µM*	i
C/C(=N\N=C(N)N)c1ccc(Cl)c(Cl)c1	i	18.4µM*	?	-30.7%	23.1µM*	i
COc1ccc(-c2cc(-c3ccccc3)nc(N3CCCC3)n2)cc1OC	i	-25.7%	8.2µM*	-1.8%	3.8%	i
CC(C)(CNC(=O)c1ccc([N+](=O)[O-])c(Cl)c1)CNC(=O)c1ccc([N+](=O)[O-])c(Cl)c1	?	?	?	?	20.6µM*	?
O=C(Nc1cccc(S(=O)(=O)NC2=NCCC2)c1)c1cc(-c2ccccn2)nc2ccccc12	i	?	i	-12.5%	23.1µM*	i
C/C(=N\Nc1nc(N2CCOCC2)nc(N2CCOCC2)n1)c1cccs1	i	5.0%	i	-29.2%	-8.4%	i

Screening data deposited in PubChem by National Center for Advancing Translational Sciences (NCATS).
